According to PubChem BioAssay (NCATS):
Several values for one entry are separate records, joined by “and”; a condition that tells them apart may be missing. Identical values can stand only once. Results filed as inconclusive are left out. Activity calls are given as the source filed them. Unless noted, calls come from the whole dose curve; as a rule, active = well fitted curve in the direction sought with a large enough effect in the repeat runs; inconclusive = weak or mixed curves; inactive = no such curve, though single readings can be large; an effect the other way counts as inactive or inconclusive.

Experiments:
[1] = target: Cytochrome P450 2D6 (Homo sapiens) (UniProt P10635); experiment: Cytochrome P450 family 2 subfamily D member 6 (CYP2D6) small molecule antagonists: luciferase biochemical (cell-free) qHTS assay (AID 1645840); note: nearly all actives have a fitted effect of over 55% in size; note: potency is the fitted concentration of half-maximal effect; for activity change, negative = inhibition: % is set by controls: 0 for no effect and ±100 for the full control effect
Outline: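 P450-Glo luminescent screen: recombinant CYP2D6 enzyme–proluciferin substrate mix preincubated with compound 10 min at room temperature, then NADPH regeneration added for 1 h at room temperature. Detection reagent added for 20 min; luciferin light read as relative luminescence units.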

[2] = target: Cytochrome P450 2C9 (Homo sapiens) (UniProt P11712); experiment: Cytochrome P450 family 2 subfamily C member 9 (CYP2C9) small molecule antagonists: luciferase biochemical (cell-free) qHTS assay (AID 1645842); note: nearly all actives have a fitted effect of over 55% in size; note: potency is the fitted concentration of half-maximal effect; for activity change, negative = inhibition: % is set by controls: 0 for no effect and ±100 for the full control effect
Outline: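 Luminescence, after 20 min with luciferin detection reagent, reflected CYP2C9 turnover during a 1 h NADPH-driven reaction at 37C. Enzyme-substrate mix contained 0.4% bovine serum albumin and was preincubated with compound 10 min at room temperature.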

[3] = target: N-terminal Xaa-Pro-Lys N-methyltransferase 1 (Homo sapiens) (UniProt Q9BV86); experiment: Confirmatory qHTS for Inhibitors of N-terminal methyltransferase 1 (NTMT1): MTaseGlo Assay (AID 1645874; active = well fitted curve in the direction sought with a large enough effect; an effect the other way counts as inactive or inconclusive; note: nearly all actives have a fitted effect of over 65% in size; note: potency is the fitted concentration of half-maximal effect;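 for activity change, negative = inhibition: luminescence from SAH made as NTMT1 methylates SPKRIA peptide using SAM; 0% = DMSO control and -100% = no-enzyme control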)
Outline: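 NTMT1 (125 nM) preincubated 15 min with compound and 100 uM SAM, then 1 uM SPKRIA peptide added for 30 min at room temperature. SAH detected by MTase-Glo luminescence; normalized to no-enzyme and DMSO controls, fitted to 4-parameter Hill.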

[4] = Primary qHTS for inhibitors of nuclear receptor binding SET domain protein 2 (NSD2) in an isogenic RCH-ACV NSD2 p.E1099K mutant (9B) (AID 1645876; active = well fitted curve in the direction sought with a large enough effect; an effect the other way counts as inactive or inconclusive; note: potency is the fitted concentration of half-maximal effect; nearly all actives have a fitted effect of over 70% in size)
[5] = Primary qHTS for inhibitors of nuclear receptor binding SET domain protein 2 (NSD2) in an RCH-ACV wild type WT cells (2C) (AID 1645877; active = well fitted curve in the direction sought with a large enough effect; an effect the other way counts as inactive or inconclusive; note: potency is the fitted concentration of half-maximal effect; nearly all actives have a fitted effect of over 70% in size)
Papain (Carica papaya) = Papain (Carica papaya) (UniProt P00784); experiment: Primary qHTS assay for inhibitors of the protease papain (AID 1645873; active = well fitted curve in the direction sought with a large enough effect; an effect the other way counts as inactive or inconclusive;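 note: papain turnover of Z-FR-AMC read as the AMC fluorescence gain over 10 min; % is set by controls: 0 for no effect and ±100 for the full control effect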)
[6] = target: Catechol O-methyltransferase (Homo sapiens) (UniProt P21964); experiment: Confirmatory Screen for Target Class Profiling of Small Molecule Inhibitors of Methyltransferases (AID 1745852); details: MTase-Glo luminescence, SAH detection, recombinant enzyme; measured here: COMT max response; stronger effect = lower value; for activity change, negative = inhibition: % is set by controls: 0 for no effect and ±100 for the full control effect
[7] = target: Guanidinoacetate N-methyltransferase (Homo sapiens) (UniProt Q14353); experiment: as above; details: activity change, negative = inhibition: at 57.3 µM (top of the series) unless noted
[8] = target: Nicotinamide N-methyltransferase (Homo sapiens) (UniProt P40261); experiment: as above; details: MTase-Glo luminescence, SAH detection, recombinant enzyme; measured here: NNMT max response; stronger effect = lower value
[9] = target: Phenylethanolamine N-methyltransferase (Homo sapiens) (UniProt P11086); experiment: as above; details: MTase-Glo luminescence, SAH detection, recombinant enzyme; measured here: PNMT max response; stronger effect = lower value
Sequence of Phenylethanolamine N-methyltransferase (Homo sapiens) (P11086 whole entry, looked up): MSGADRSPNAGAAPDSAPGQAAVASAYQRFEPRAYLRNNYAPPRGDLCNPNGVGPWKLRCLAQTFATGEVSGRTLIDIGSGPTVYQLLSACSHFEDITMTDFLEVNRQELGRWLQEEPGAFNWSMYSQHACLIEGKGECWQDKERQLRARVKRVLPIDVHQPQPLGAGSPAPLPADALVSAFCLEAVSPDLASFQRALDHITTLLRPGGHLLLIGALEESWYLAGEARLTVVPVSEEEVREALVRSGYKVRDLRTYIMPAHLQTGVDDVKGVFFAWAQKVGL

Sequence of Cytochrome P450 2D6 (Homo sapiens) (P10635 whole entry, looked up): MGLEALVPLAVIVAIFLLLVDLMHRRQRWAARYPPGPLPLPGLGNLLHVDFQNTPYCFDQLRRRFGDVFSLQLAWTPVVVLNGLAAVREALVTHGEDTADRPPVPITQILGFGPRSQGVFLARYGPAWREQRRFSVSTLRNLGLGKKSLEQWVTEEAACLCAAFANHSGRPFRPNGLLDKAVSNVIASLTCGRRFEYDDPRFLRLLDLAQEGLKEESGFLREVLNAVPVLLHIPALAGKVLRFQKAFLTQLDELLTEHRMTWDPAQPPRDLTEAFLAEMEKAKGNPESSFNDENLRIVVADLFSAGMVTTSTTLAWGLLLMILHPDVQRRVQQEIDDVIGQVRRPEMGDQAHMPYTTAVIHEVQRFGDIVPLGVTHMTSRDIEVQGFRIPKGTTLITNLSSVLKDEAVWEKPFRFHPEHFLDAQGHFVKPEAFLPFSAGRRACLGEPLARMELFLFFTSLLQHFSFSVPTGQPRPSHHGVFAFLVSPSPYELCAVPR
Sequence of Cytochrome P450 2C9 (Homo sapiens) (P11712 whole entry, looked up): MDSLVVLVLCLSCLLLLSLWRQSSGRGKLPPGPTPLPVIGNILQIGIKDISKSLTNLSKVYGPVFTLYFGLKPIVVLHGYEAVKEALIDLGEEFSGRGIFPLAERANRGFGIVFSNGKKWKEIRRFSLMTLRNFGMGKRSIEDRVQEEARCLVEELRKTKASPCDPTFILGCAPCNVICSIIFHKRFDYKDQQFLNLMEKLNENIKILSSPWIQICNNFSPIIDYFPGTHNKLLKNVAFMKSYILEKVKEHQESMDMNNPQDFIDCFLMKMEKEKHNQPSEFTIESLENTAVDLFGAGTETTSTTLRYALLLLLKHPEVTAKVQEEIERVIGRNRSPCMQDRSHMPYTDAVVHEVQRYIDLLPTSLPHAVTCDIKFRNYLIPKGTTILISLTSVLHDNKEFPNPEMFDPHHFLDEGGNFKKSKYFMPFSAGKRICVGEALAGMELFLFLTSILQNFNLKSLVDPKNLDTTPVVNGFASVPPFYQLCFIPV
Sequence of N-terminal Xaa-Pro-Lys N-methyltransferase 1 (Homo sapiens) (Q9BV86 whole entry, looked up): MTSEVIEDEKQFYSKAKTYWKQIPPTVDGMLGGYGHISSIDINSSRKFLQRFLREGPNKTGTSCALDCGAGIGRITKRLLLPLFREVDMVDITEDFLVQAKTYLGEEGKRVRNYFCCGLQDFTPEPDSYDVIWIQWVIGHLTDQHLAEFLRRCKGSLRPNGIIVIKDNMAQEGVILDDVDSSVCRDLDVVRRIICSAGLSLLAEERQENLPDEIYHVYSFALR
Sequence of Papain (Carica papaya) (P00784 whole entry, looked up): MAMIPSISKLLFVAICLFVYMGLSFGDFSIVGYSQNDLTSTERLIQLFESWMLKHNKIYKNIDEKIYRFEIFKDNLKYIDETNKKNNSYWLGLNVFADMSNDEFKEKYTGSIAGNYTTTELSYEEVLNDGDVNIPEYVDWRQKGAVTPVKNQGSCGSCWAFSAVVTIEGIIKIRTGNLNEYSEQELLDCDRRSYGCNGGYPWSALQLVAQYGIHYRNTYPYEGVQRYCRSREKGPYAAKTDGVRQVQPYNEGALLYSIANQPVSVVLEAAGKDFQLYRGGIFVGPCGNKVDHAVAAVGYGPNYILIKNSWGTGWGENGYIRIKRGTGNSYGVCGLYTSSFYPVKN
Sequence of Catechol O-methyltransferase (Homo sapiens) (P21964 whole entry, looked up): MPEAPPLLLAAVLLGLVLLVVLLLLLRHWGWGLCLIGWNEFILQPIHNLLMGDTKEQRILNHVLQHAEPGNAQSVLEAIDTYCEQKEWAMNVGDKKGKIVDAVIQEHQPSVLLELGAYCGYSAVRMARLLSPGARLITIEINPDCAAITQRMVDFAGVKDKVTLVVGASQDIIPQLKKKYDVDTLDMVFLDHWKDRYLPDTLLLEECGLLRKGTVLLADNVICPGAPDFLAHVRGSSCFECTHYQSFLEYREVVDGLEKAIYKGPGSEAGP
Sequence of Nicotinamide N-methyltransferase (Homo sapiens) (P40261 whole entry, looked up): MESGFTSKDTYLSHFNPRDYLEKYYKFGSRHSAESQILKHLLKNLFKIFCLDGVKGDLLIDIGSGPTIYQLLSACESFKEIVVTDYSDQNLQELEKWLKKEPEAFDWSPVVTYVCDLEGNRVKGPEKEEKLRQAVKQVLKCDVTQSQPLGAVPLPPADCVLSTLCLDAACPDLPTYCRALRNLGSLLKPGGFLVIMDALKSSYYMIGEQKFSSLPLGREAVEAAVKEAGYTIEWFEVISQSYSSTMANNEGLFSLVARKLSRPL

In the case of `COc1cccc(OCCCN)c1-c1cc(Nc2cnc(C#N)cn2)n[nH]1`, the Potency [1] is reported as 6.74 µM (active), the Potency [2] is reported as “inactive” and the Potency [3] is reported as 50.1 µM (active) and 21.8 µM (active). For the same compound, the Potency [4] was 0.0103 µM (active) and the Potency [5] was 10.3 nM (active).
In the case of `C[C@@H]1C[C@H](C)CN(CCC(=O)Nc2ccc(Br)cc2)C1`, the Potency [1] is reported as 0.0674 µM (active) and the Potency [2] is reported as “inactive”.
In the case of `CN1CC(O)c2cc(N=NC(N)=O)c(O)cc21` (stereo not drawn), the Potency [1] is reported as “inactive” and the Potency [2] is reported as “inactive”.
With `O=C(Nc1ccccc1)c1ccc(Nc2nnc(-c3ccc(O)cc3)c3ccccc23)cc1` the Potency [1] was “inactive”, the Potency [2] was 6.01 µM (active) and the Potency [3] was “inactive”.
In the case of `CCCCCCCCCCCCCCCC(=O)OC/C=C(C)/C=C/C=C(C)/C=C/C1=C(C)CCCC1(C)C`, the Potency [1] is reported as “inactive” and the Potency [2] is reported as 13.5 µM (active).
With `COCCN(C(=O)c1cc(OC)c(OC)c(OC)c1)c1nc(-c2ccccc2)cs1` the Potency [1] was “inactive” and the Potency [2] was 4.77 µM (active).
In the case of `COc1ccc(S(=O)(=O)Nc2c(C)cc(C)cc2C)cc1`, the Potency [1] is reported as “inactive” and the Potency [2] is reported as 2.39 µM (active).
In the case of `O=C(Nc1ccc(Cl)cc1)Nc1cccc(-c2cccc(N3CCCC3)n2)c1`, the Potency [1] is reported as 6.74 µM (active) and the Potency [2] is reported as 9.52 µM (active).
For `CN[C@H]1CC[C@@H](c2ccc(Cl)c(Cl)c2)c2ccccc21`, the Potency [1] was 2.19 µM (active), the Potency [2] was 15.5 µM (active) and the outcome (Papain (Carica papaya)) was “inactive”. For the same compound, the Potency [4] was 6.68 µM (active) and 9.34 µM (active) and the Potency [5] was 2.66 µM (active) and 9.34 µM (active).
In the case of `COc1cc2c(Nc3cc(F)c(Cl)c(Cl)c3)ncnc2cc1OCC1CCCN(C)CCC1`, the Potency [1] is reported as 16.9 µM (active), the Potency [2] is reported as 19 µM (active) and the Potency [3] is reported as 31.6 µM (active). The Potency [4] was 3.25 µM (active), the Potency [5] was 5150 nM (active) and the activity [6] was -15.2%. It also gave an activity change, negative = inhibition [7] of -2.91%, an activity [8] of -13.9% and an activity [9] of -10.4%.
With `O=S(=O)(Cc1ccccc1)Nc1ccc(-c2ccc3c(cnn3-c3ccc(F)cc3)c2)c(C(F)(F)F)c1` the Potency [1] was “inactive”, the Potency [2] was 6.01 µM (active) and the Potency [3] was “inactive”. The Potency [4] was 18.3 µM (active) and the Potency [5] was 183 nM (active).
In the case of `O=c1cc(N2CCOCC2)nc2c3ccccc3ccn12`, the Potency [1] is reported as 19 µM (active) and the Potency [2] is reported as 15.1 µM (active).
For `Fc1ccc(-c2nc(-c3ccccc3F)[nH]c2-c2ccncc2)cc1`, the Potency [1] was 1.2 µM (active) and the Potency [2] was 1.69 µM (active).
